The results in this text go back to PubChem BioAssay.

The nature of assay [1]: compounds binding Alexa647 anti-His antibody – biochemical, small-molecule microarray, 635 nm fluorescence, artefact control for SMM control protein annotation, primary screen (AID 1128).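 Note: score merges feature fluorescence with signal-to-noise for each printed compound spot.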 The following applies: higher = more signal.
Assay [2] has as its system Human papillomavirus type 1a E7 protein (residues 1-88). The experiment in a line: HPV1a E7 small-molecule binders, primary screen, biochemical, small-molecule microarray, residues 1-88, 635 nm (AID 1129). The following applies: small-molecule microarray binding, fluorescence 635 nm; higher = more signal.
The target of assay [3] is Focal adhesion kinase 1 (Homo sapiens) (UniProt Q05397). The experiment in a line: PTK2 protein binding on printed compound slides – biochemical, small-molecule microarray, 635/667 nm fluorescence, BSA, DTT, primary screen (AID 1130).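 Note: composite of spot emission at 667 nm and signal to noise over triplicate slides.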 Particulars: 635 nm fluorescence, higher = more signal.
Chain of Focal adhesion kinase 1 (Homo sapiens) (Q05397 whole entry, looked up): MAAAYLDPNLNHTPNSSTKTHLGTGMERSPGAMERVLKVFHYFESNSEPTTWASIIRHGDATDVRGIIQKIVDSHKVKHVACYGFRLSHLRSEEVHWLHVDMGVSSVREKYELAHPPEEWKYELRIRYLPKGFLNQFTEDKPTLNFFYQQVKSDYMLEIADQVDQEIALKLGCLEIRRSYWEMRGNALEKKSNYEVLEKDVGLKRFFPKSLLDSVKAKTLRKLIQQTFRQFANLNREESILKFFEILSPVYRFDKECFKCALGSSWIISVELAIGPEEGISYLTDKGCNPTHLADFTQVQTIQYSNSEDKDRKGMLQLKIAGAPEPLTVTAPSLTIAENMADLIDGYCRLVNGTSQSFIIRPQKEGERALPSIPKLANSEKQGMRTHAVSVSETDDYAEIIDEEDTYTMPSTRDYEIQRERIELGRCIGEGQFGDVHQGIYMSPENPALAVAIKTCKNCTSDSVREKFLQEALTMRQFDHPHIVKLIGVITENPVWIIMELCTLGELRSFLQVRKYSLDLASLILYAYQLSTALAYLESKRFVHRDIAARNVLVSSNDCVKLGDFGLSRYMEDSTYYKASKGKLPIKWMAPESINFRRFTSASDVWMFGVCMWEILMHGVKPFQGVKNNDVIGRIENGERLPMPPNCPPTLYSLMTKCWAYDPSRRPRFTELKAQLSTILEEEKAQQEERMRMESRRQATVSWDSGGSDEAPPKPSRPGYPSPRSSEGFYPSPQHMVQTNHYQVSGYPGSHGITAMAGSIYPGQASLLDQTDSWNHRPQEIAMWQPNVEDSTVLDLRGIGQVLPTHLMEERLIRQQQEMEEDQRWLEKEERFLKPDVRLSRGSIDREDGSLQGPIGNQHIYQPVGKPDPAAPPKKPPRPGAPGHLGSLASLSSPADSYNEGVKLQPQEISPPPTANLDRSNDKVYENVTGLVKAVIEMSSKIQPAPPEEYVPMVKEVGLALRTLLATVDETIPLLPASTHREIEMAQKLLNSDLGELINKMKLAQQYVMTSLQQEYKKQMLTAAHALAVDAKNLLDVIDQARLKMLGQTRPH
For assay [4], the system named is Fibrinogen (Alexa647-labelled). The experiment in a line: Alexa647-fibrinogen binding to printed small molecules – biochemical, small-molecule microarray, 635/667 nm fluorescence, artefact control for SMM control-protein annotation, profiling panel (AID 1131).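 Note: z-score merges 667 nm fluorescence with per-spot signal-to-noise over triplicate slides.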 Particulars: fibrinogen-A647 binding fluorescence, higher = more signal.
Assay [5] addresses Follistatin (Homo sapiens) (UniProt P19883). The experiment in a line: FST protein binding to printed compounds – biochemical, small-molecule microarray, 635/667 nm fluorescence, primary screen (AID 1132). The following applies: 635 nm fluorescence, higher = more signal.
In assay [6] the target is Fibroblast growth factor 2 (Homo sapiens) (UniProt P09038). The experiment in a line: basic fibroblast growth factor binding to printed compounds – biochemical, small-molecule microarray, 635/667 nm fluorescence, primary screen (AID 1133). Particulars: FGF2, fluorescence 635/667, higher = more signal.
Chain of Fibroblast growth factor 2 (Homo sapiens) (P09038 whole entry, looked up): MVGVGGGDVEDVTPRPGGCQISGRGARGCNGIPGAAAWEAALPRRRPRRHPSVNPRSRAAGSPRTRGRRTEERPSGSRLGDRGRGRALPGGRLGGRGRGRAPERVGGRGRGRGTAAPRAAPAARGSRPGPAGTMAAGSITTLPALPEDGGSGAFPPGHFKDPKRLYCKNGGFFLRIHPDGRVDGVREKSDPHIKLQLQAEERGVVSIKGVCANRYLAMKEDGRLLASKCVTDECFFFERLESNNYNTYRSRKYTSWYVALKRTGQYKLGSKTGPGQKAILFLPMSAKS
Assay [7] is described as follows: JC-1 mitochondrial potential readout, lung cancer cells – cell-based, A549, JC-1 fluorescence, basal, 24 h, 100 nL, profiling panel (AID 1138).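 Note: A549 lung adenocarcinoma cells under basal conditions with no added stimulus; test concentration not given here.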 The following applies: higher = more signal.
The subject of the next assay is Lefty1. The experiment in a line: Lefty1 protein binding to printed compounds – biochemical, small-molecule microarray, 635/667 nm fluorescence, primary screen (AID 1139). Particulars: fluorescence 635/667, higher = more signal.
Assay [8] deals with wheat germ agglutinin (Triticum aestivum), Alexa647-labelled. The experiment in a line: Alexa647-WGA lectin binding to printed small molecules – biochemical, small-molecule microarray, 635/667 nm fluorescence, artefact control for SMM control-protein annotation, profiling panel (AID 1140).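 Note: score merges 667 nm feature emission with signal to noise over triplicate slides.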 Particulars: WGA-A647 binding, 635 nm fluorescence, higher = more signal.
Assay [9] deals with Luciferin 4-monooxygenase (Photinus pyralis) (UniProt P08659). The experiment in a line: inhibition of purified Photinus pyralis luciferase – biochemical, luminescence, purified enzyme, 2006 set, primary screen (AID 1141).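 Note: cell-free assay with purified firefly luciferase at 100 ng per well in PBS; test concentration not given here.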 The following applies: purified firefly luciferase, SteadyGlo luminescence, 30 min; higher = more signal, called active from +8 up or from −8 down.
Chain of Luciferin 4-monooxygenase (Photinus pyralis) (P08659 whole entry, looked up): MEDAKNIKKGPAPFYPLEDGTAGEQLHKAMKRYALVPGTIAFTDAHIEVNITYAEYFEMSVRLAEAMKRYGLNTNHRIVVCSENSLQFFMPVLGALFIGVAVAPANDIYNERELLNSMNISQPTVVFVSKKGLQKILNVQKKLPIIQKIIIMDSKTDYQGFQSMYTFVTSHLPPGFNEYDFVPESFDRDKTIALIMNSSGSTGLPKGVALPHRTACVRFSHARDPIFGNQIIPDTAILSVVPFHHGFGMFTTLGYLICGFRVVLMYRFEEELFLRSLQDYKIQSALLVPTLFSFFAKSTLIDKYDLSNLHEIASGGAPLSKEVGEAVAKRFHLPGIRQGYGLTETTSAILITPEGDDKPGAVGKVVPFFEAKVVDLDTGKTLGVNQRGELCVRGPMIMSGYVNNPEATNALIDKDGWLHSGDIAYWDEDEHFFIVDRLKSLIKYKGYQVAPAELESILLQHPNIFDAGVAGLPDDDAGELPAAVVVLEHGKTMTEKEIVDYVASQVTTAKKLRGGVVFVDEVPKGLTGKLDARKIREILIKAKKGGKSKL
The test system of assay [10] is Wnt5a (protein binding on small-molecule microarray). The experiment in a line: small molecules binding Wnt5a protein – biophysical, small-molecule microarray, 635/667 nm fluorescence, primary screen (AID 1142).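 Note: fluorescence read at 667 nm with signal to noise per printed feature.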 Particulars: 635 nm fluorescence, higher = more signal.
Assay [11] in a line: ATP-based viability of Huh7 replicon cells – cell-based, CellTiter-Glo luminescence, basal, 48 h, cytotoxicity control for HCV replication inhibitor project, primary screen (AID 1143).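 Note: Huh7 hepatoma cells carrying a hepatitis C replication reporter with no stimulus; test concentration not given here.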 The following applies: higher = more signal, called active from +8 up or from −8 down. On the technique in general: A replicon is a self-replicating genome or part of one, used to study replication in cells.

Assay [12] is described as follows: basal CRE-LacZ reporter activity in PC12 – cell-based, unstimulated, primary screen (AID 1145). Particulars: no forskolin, luminescence, 4.5 h, higher = more signal, called active from +8 up or from −8 down.
Assay [13] can be described thus: forskolin-driven CRE-LacZ activity in PC12 – cell-based, CRE-LacZ reporter, forskolin-stimulated, primary screen (AID 1146).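 Note: PC12 cells with 6xCRE LacZ reporter stimulated by forskolin 10 µM; beta-galactosidase reporter signal reflecting CREB driven transcription.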 Particulars: luminescence, 4.5 h, higher = more signal, called active from +8 up or from −8 down.
The target of assay [14] is Streptavidin (Streptomyces avidinii) (UniProt P22629). The experiment in a line: compounds binding control protein streptavidin – biophysical, small-molecule microarray, 635/667 nm fluorescence, artefact control for SMM compound annotation, primary screen (AID 1147).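 Note: signal reflects streptavidin binding to arrayed compounds as a control protein.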 Particulars: higher = more signal.
Chain of Streptavidin (Streptomyces avidinii) (P22629 whole entry, looked up): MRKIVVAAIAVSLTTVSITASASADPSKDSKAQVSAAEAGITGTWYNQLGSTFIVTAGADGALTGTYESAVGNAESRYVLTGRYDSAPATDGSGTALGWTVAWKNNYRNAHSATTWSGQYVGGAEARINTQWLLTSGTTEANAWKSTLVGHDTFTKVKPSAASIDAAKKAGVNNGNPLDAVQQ
The nature of assay [15]: probe aInhba binding on compound microarray – biochemical, small-molecule microarray, 635/667 nm fluorescence, primary screen (AID 1148).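 Note: score merges 667nm spot fluorescence with signal-to-noise for antibody binding to printed compounds.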 Particulars: higher = more signal.
Assay [16] deals with Torsin-1A (Homo sapiens) (UniProt O14656). The experiment in a line: TOR1A wild-type binding on microarray – cell lysate, small-molecule microarray, lysate, 635/667 nm, primary screen (AID 1149). Particulars: COS7 hTOR1A-WT lysate, 635 nm fluorescence, higher = more signal.
Chain of Torsin-1A (Homo sapiens) (O14656 whole entry, looked up): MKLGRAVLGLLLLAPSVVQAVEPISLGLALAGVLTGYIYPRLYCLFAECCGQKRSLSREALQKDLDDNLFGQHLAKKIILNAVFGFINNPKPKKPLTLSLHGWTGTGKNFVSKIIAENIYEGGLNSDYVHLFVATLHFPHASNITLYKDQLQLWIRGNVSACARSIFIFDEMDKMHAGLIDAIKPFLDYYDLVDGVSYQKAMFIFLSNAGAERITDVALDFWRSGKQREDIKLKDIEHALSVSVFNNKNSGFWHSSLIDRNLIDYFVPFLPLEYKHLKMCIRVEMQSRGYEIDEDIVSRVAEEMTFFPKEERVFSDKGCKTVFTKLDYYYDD
For assay [17] the target is unchanged. The experiment in a line: torsin A mutant lysate binding on microarrays – cell lysate, small-molecule microarray, COS7 lysate, 635/667 nm fluorescence, primary screen (AID 1150).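 Note: score pools 667 nm emission and signal to noise measuring lysate protein binding.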 The following applies: COS7 hTOR1A mutant lysate, 635 nm fluorescence, higher = more signal.
In assay [18] the test system is Sonic hedgehog protein (Shh). The experiment in a line: Sonic hedgehog microarray binding compounds – biochemical, small-molecule microarray, 635/667 nm fluorescence, primary screen (AID 1151).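 Note: Shh protein binding to compounds spotted on small-molecule microarray slides; score combines spot fluorescence intensity with signal-to-noise across triplicate slides.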 Particulars: 635 nm fluorescence, higher = more signal.
Assay [19] in a line: Pseudomonas biofilm growth suppression – PAO1 strain, BacTiter-Glo luminescence, LB-PBS, primary screen (AID 1144). Particulars: P. aeruginosa PAO1 biofilm, 12 h, higher = more signal.

Where “and” joins values, the source holds several entries; their conditions need not be identical. Equal values may be shown once. Calls of active or inactive are those of the source. Unless noted, the rule behind the calls is not given here.

Chain of Follistatin (Homo sapiens) (P19883 whole entry, looked up): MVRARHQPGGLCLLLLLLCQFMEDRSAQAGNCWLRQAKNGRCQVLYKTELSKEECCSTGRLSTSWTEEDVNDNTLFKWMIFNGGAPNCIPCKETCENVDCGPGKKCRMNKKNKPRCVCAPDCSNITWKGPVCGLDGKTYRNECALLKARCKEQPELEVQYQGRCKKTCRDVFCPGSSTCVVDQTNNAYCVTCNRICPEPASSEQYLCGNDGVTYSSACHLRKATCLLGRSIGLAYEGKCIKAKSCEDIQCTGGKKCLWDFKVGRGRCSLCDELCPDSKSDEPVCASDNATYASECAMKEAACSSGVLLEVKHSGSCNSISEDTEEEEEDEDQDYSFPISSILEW

Regarding `CO[C@@H]1COC(=O)[C@H](Cc2ccccc2)NC(=O)CC=C[C@@H](C)[C@H](OC)COC(=O)[C@@H](C)NC(=O)CC=C[C@H]1C`, the composite z-score in assay [1] was 0.106 and 0.0473; in [2], -0.184 and -0.37; in [3] it was -0.129 and 0.183; in assay [4], -0.116 and -0.231; in assay [5], 1.32 and 1.18; in [6], 1.58 and 1.35. Besides, the composite z-score in the assay with Lefty1 is 1.54 and 1.35; in assay [8], -0.714 and -0.807; in [10], -0.21 and 0.189; in [14] it was -0.0436 and -0.304; in [15] it was -0.0986 and -0.319; with Torsin-1A (Homo sapiens) [16], 1.37 and 0.668. The composite z-score was 0.671 and 0.335 in the assay with Torsin-1A (Homo sapiens) [17]; 2.07 and 1.98 in [18]. The z-score is 1.24 and 0.944 in assay [7]; -0.554 (inactive) and -1.49 (inactive) in assay [9]; -0.656 (inactive) and -1.53 (inactive) in assay [11]; 0.345 (inactive) and -0.39 (inactive) in assay [12]; -0.95 (inactive) and -1.65 (inactive) in assay [13].

Take `COC(=O)C1=C(C)N(Cc2ccccc2)[C@]23O[C@](C(=O)OC)(C(=O)N2[C@@H]1c1ccccc1)[C@H]1C(=O)N(c2ccccc2)C(=O)[C@H]13`: the composite z-score is 0.798 and 0.258 in [1]; 1.12 and 0.575 in [2]; 0.277 and 0.0443 in assay [3]; 0.77 and 0.267 in [4]; 0.516 and 1.01 in [5]; 0.562 and 0.626 in assay [6]. For the same compound, the composite z-score with Lefty1 is 0.477 and 1.27; in assay [8] it was 1.07 and 0.541; in assay [10] it was 0.115 and 0.0304; in assay [14], 0.32 and 0.436; in assay [15], 0.201 and -0.0552; with Torsin-1A (Homo sapiens) [16] it was 0.718 and 0.667. Further, the composite z-score in the assay with Torsin-1A (Homo sapiens) [17] was 0.476 and 0.211; in assay [18], 0.833 and 1.14. In addition, the z-score in assay [7] was 0.6 and 0.565; in assay [9] it was -0.207 (inactive) and -0.978 (inactive); in assay [11], -0.123 (inactive) and -0.532 (inactive); in assay [19], -1.18 (inactive); in [12] it was -0.165 (inactive) and 0.472 (inactive); in [13] it was -1.65 (inactive) and -0.623 (inactive).

For `COC(=O)[C@@]1(Cc2ccc(F)cc2)[C@H]2c3cc(C(=O)N4CCCC4)n(Cc4c(CO)[nH]cc(C)c4=O)c3C[C@H]2CN1C(=O)c1ccccc1`, the composite z-score in assay [1] is 2.37 and 2.39; in [2] it was 0.709 and 1.18; in assay [3], 1.1 and 1.41; in assay [4] it was 1.01 and -0.216; in assay [5], 0.529 and 0.121; in assay [6], -0.351 and -0.789. Moreover, the composite z-score is -0.212 and -1.02 in the assay with Lefty1; 1.16 and 0.234 in assay [8]; 2.18 and 0.117 in assay [10]; 0.418 and -0.248 in assay [14]; 1.24 and 0.131 in [15]; 0.113 and -0.501 in the assay with Torsin-1A (Homo sapiens) [16]. Also, the composite z-score was 0.797 and 0.232 in the assay with Torsin-1A (Homo sapiens) [17]; -0.552 and -0.661 in assay [18]. The z-score in assay [7] is 0.395 and 0.404; in [9] it was 2.01 (inactive) and 1.01 (inactive); in [11], -1.28 (inactive) and -0.88 (inactive); in assay [19], -0.0556 (inactive) and 0.0252 (inactive); in assay [12], 0.762 (inactive) and 0.962 (inactive); in [13], 3.71 (inactive) and 3.05 (inactive).

For the compound `C[C@@]1([C@@H](NC(=O)Cc2ccccc2)c2ccc(-c3ccccc3)cc2)C[C@H]1C1CCCCC1`, the composite z-score in assay [1] was 1.13 and 1.49 and 1.27; in assay [2] it was 1.18 and 1.08 and 0.987; in assay [3], 0.284 and 0.0485 and 0.83; in assay [4] it was 0.666 and 0.314 and 0.934; in [5], 0.153 and -0.222 and -0.138; in assay [6] it was -0.131 and -0.0451 and -0.355. The composite z-score in the assay on Lefty1 is -1.08 and -1.06 and -0.0526; in assay [8] it was 1.04 and 0.829 and 1.15; in assay [10], 1.42 and 1.03 and 0.799; in assay [14], 2.11 and 0.863 and -0.261; in assay [15], 0.846 and 1.64 and -0.328; with Torsin-1A (Homo sapiens) [16], 0.0326 and 1.34 and 0.296. Also, the composite z-score with Torsin-1A (Homo sapiens) [17] is 0.621 and 0.522 and 0.821; in [18], -1.33 and -0.836 and -0.607. The z-score was -0.788 and 0.267 and 0.196 in assay [7]; 0.393 (inactive) and 0.406 (inactive) and 1.92 (inactive) in assay [9]; -4.75 (inactive) and -1.29 (inactive) and -1.07 (inactive) in assay [11]; -0.411 (inactive) and -0.255 (inactive) and 0.378 (inactive) in [19]; -0.957 (inactive) and -0.185 (inactive) and -0.375 (inactive) in assay [12]; -1.27 (inactive) and 0.614 (inactive) and 0.79 (inactive) in assay [13].
